Screens (PubChem BioAssay)
JMJD2A Tudor inh = inhibitors of human JMJD2A Tudor domain. AlphaScreen JMJD2A-Tudor / H3K4me3 peptide binding. 390,000 tested, 4.4% active. Potency, µM (top dose mostly 114 µM), most hits filed as inhibitors. O75164; also: nearly all actives have a fitted effect of over 50% in size
BAZ2B inh = blocks human BAZ2B | 360,000 tested, 4.4% active | AID 504333 | AlphaScreen BAZ2B-H3K14Ac peptide displacement | Potency, µM (top dose mostly 114 µM), hits mostly inhibitors | Q9UIF8; also: nearly all actives have a fitted effect of over 60% in size
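AlphaScreen luminescence quantifies BAZ2B engagement of H3K14Ac peptide; the protein and biotinylated peptide are both at 50 nM final, buffer PBS pH 7.4 with 0.01% Tween-20, all steps at room temperature.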
G9a inh = blocks human histone lysine methyltransferase G9a; Q96KQ7; G9a H3K9 monomethylation, AlphaScreen, 2 h; Potency, µM (top dose mostly 102 µM), usual class: inhibitors; 350,000 tested, 8.8% active; AID 504332; also: nearly all actives have a fitted effect of over 75% in size
Target sequence (Q96KQ7 913-1193 limits assumed): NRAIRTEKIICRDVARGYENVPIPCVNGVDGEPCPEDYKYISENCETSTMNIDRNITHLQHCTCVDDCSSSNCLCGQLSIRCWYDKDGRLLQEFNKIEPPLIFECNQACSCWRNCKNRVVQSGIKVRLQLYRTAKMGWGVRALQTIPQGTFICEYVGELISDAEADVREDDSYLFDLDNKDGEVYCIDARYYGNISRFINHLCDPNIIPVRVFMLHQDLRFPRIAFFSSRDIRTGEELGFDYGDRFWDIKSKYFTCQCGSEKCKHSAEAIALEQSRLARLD
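G9a (20 nM) preincubated 15 min RT with compounds, then 500 nM biotinylated H3K9 peptide and 20 uM SAM added; 2 h RT reaction. Monomethyl-H3K9 product detected by AlphaScreen with anti-H3K9me1 antibody, streptavidin donor and anti-rabbit IgG acceptor beads.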
HP1b chromo inh = inhibitors of HP1-beta chromodomain binding to methylated histone tails; P83916; AlphaScreen HP1-beta / biotin-H3K9me3 peptide binding; Potency, µM (doses to about 114 µM), actives largely listed as inhibitors; 390,000 tested, 0.56% active; also: nearly all actives have a fitted effect of over 70% in size
Target sequence (P83916 whole entry, looked up): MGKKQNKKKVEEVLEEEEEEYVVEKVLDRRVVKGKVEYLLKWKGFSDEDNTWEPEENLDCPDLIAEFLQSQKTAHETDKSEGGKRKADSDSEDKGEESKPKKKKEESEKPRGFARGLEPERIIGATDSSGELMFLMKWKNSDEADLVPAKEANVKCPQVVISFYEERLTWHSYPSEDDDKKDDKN
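Compound inhibition of the preformed complex between 50 nM HP1-beta and 50 nM biotinylated H3K9me3 peptide was read by AlphaScreen. Buffer was PBS pH 7.4 with 0.01% Tween-20. Incubations ran 30 min at room temperature, with 10 ug/mL donor/acceptor beads.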
GLS inhibitor = glutaminase GLS (human) inhibition | AID 624170 | 410,000 tested, 0.21% active | O94925 | GLS enzymatic activity, qHTS titration | Potency, µM (highest dose often 45.5 µM), actives largely listed as inhibitors
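Read-out is an Amplex red fluorescence increase coupled through glutamate oxidase and HRP, measured before and after 30 min room-temperature incubation. hKGA is in 45 mM KH2PO4 (pH 8.2) with 0.02% Tween-20; glutamine added as 1mM solution.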
A number is an active result; – = inactive; ? = inconclusive; · = no result shown; ! = not confirmed by another sample; [ ] = remark or other dose. Shown are actives, neighbours in structure and some others; about 10% of the full set was active somewhere. Calls follow the shape of the dose curve; as a rule, active = well fitted curve in the direction sought with a large enough effect; inconclusive = small, poorly fitted or top-dose-only effect, or another doubt; inactive = no such curve, though single readings can be large; an effect the other way counts as inactive or inconclusive.

SMILES	JMJD2A Tudor inh	BAZ2B inh	G9a inh	HP1b chromo inh	GLS inhibitor
NC(=O)Cc1nc(-c2ccc(F)cc2)cs1	–	–	22.4µM	–	–
CN(C(=O)c1cccnc1)c1nnc(-c2cnccn2)s1	–	–	–[2.33 µM]	–	–
CCOC(=O)c1sc(=S)n(-c2ccc(F)c(F)c2)c1N	?	–	?	–	–
O=C(NNS(=O)(=O)c1ccc(F)cc1)c1ccc(O)cc1	–	?	·	–	–
CCOC(=O)C1(C)CCCN1C(=O)c1csnn1 (configuration not stated)	·	·	·	·	–
COc1ccc(Cn2c(CO)cnc2SCc2ccc(C)cc2)cc1	–	?	–	–	–
CN(C)c1ccc(C=C2SC(=S)NC2=O)cc1	?	·	·	–	–
N#C/C(=C/c1ccc(N2CCOCC2)o1)c1ccc(Cl)cc1	56.2µM	44.7µM	?	–	–
O=C(Nc1c(C(=O)O)[nH]c2ccc(F)cc12)c1cccc(C(F)(F)F)c1	79.4µM	–	?	?	–
Cc1cc(NC(=O)Cn2nc(-c3ccccc3F)ccc2=O)ccc1-n1cnnn1	–	–	56µM	–	–
O=C(CSc1ccsc1[N+](=O)[O-])NCCc1ccc(Cl)cc1	–	–	–	–	–
COc1ccc(CN2CCCCCC2)cc1	1µM	–	·	–	–
Cc1c(Cl)cccc1-c1ccc(C(=O)N2CCN(c3ccc([N+](=O)[O-])cc3)CC2)o1	–	–	?	–	–
CCOC(=O)c1ccc(N=c2sc(C(=O)OC)cc(=O)n2CCCN2CCOCC2)cc1	?	50µM	50µM	–	–
COc1ccc2c(c1[N+](=O)[O-])CCC/C2=N/OC(=O)c1ccccc1SC	–	?	44.7µM	–	–
O=C(c1ccco1)N(CCC(c1ccccc1)c1ccco1)Cc1ccccc1 (configuration not stated)	56µM	50µM	?	–	–
COc1ncc2nc(-c3ccccc3)c(=O)n(C)c2n1	·	·	–[0.501 µM]	·	·
CCN1CCN(c2ccc(S(=O)(=O)N3CCCCC3)cc2NC(=O)c2cccc(OC(F)F)c2)CC1	–	–	12.6µM	–	–
Cc1cc(F)cc(-c2cc(C(=O)NCc3ccccn3)[nH]n2)c1	·	·	·	·	–
CCCNC(=S)N1CCN(Cc2ccc3c(c2)OCO3)CC1	28µM	?	20µM	?	–
O=C(NNc1ccccc1)OCc1ccccc1	·	·	·	·	–
C/C(=N\Nc1nc2ccccc2[nH]1)c1cc2ccccc2o1	44.7µM	?	44.7µM	?	?
COCCNC(=O)C1(C)CCN(C(=O)c2ccc(C(F)(F)F)nc2C)C1 (configuration not stated)	·	·	·	·	–
Cn1nc(C(=O)N2CCN(c3ccccc3F)CC2)c2c1-c1ccccc1SC2	20µM	12.6µM	14.1µM	–	–
Cc1occc1-c1n[nH]c(=S)n1C	–[11.4 µM]	–	35µM	?	–
SMILES	JMJD2A Tudor inh	BAZ2B inh	G9a inh	HP1b chromo inh	GLS inhibitor
O=C1NC(=O)/C(=C/c2ccc(-c3cc(C(=O)O)ccc3Cl)o2)S1	–	–	·	–	–
COc1ccc(-c2nsc(SCC(=O)NCC3CCCO3)n2)cc1 (configuration not stated)	–	–	7.9µM	–	–
Cc1ccc(C)c(NC(=S)Nc2cccnc2)c1	–	–	–	–	–
O=c1c(-c2cccs2)nc2cnc(Oc3cccc(Cl)c3)nc2n1C[C@H]1CCCO1	·	·	–[12.7 µM]	·	·
CCOC(=O)C1Sc2ccccc2NC1=O (configuration not stated)	–	–	–	–	–
CC(=O)c1ccc(N=Nc2c(C)[nH]n(-c3ccccc3)c2=O)cc1	?	32µM	3.5µM	?	–
COc1ccc(C(c2c(C)[nH]n(-c3ccccc3)c2=O)c2c(C)[nH]n(-c3ccccc3)c2=O)cc1OC	?	?	?	–	–
N#CCC(=O)Nc1ccc(C(=O)Nc2cccc(S(=O)(=O)N3CCCC3)c2)cc1	·	·	·	·	–
O=C(/C(=C/O)N=Nc1ccc(Cl)cc1)c1ccncc1	?	31.6µM	–[0.501 µM]	–	–
O=C(O)c1cccc(N/N=C/c2cccc3ccccc23)c1	–	–	35µM	–	?
Cc1ccc(CNC(=O)CSc2ccsc2[N+](=O)[O-])cc1	–	–	?	–	–
COc1cccc(N2CCN(c3ccc(N4C(=O)CCC4=O)cc3[N+](=O)[O-])CC2)c1	?	?	50µM	–	–
Cn1c(NN)nc2ccccc2c1=O	–	–	50µM	–	–
Cc1ccccc1C(=O)/C(C#N)=N/Nc1c(C)n(C)n(-c2ccccc2)c1=O	50µM	50µM	–	–	–
N=C1C(c2ccccc2)=C(O)CN1c1cccc(S(N)(=O)=O)c1	–	–	–	–	–
O=C(C1CCN(S(=O)(=O)Cc2ccccc2)CC1)N1CCN(c2cccc(Cl)c2)CC1	–	–	–	–	–
Cc1ccc(C(c2c(O)nc3n(c2=O)CCS3)c2c(O)nc3n(c2=O)CCS3)cc1	–	–	10µM	–	–
O=C(N/N=C/c1ccc(N2CCOCC2)o1)c1cccc(F)c1	?	–	7.1µM	–	–
O=C(CN1CCSCC1)N/N=C/c1cccc(Cl)c1	?	50µM	3.2µM	–	–
COc1ccccc1C(=O)Nc1nnc(S(=O)(=O)N2CCCCCC2)s1	20µM!	7.08µM!	10µM!	–	–
COc1ccc(C(c2nnnn2C2CCCC2)N2CCN(C3CCCC3)CC2)cc1OC (configuration not stated)	56µM	–	?	–	–
O=C(Nc1cccnc1)c1cc(-c2cccc(Cl)c2)on1	25µM!	–	–	–	–
COc1cc(C(=O)NCCOc2cc(C)ccc2C(C)C)cc(OC)c1OC	–	–	–	–	–
COc1ccc(N2CCN(C(=O)CCNS(=O)(=O)c3cccs3)CC2)cc1	–	–	25µM	–	–
CCc1ccccc1NC(=O)C1CCN(S(=O)(=O)c2ccccc2)CC1	–	–	–	–	–
SMILES	JMJD2A Tudor inh	BAZ2B inh	G9a inh	HP1b chromo inh	GLS inhibitor
COc1cccc(CN2CC(C(=O)NCCc3cn4cccnc4n3)CCC2=O)c1 (configuration not stated)	·	·	·	·	–
O=C(CSc1nc2ncc(Cl)cc2[nH]1)Nc1cccc(F)c1	–	–	50µM	–	–
COc1cc(C(c2nnnn2C2CCCC2)N2CCN(C)CC2)cc(OC)c1OC (configuration not stated)	–	?	–	–	–
Cc1c(C)n2c(SCC(=O)N3CCCCCC3)nnc2[nH]c1=O	–	–	?	–	–
Cc1onc(-c2ccccc2Cl)c1C(=O)NCc1ccco1	?	?	–	–	10µM
COc1ccc(S(=O)(=O)NCc2ccncc2)cc1NC(=O)c1ccccc1C	–	–	8.91µM	–	–
